Source: PubChem
Most compounds without a hit are left out; they make up all but 10% or so of the library.
JMJD2A Tudor – qHTS Assay for Inhibitors of JMJD2A-Tudor Domain; Potency, µM (top dose mostly 114 µM), inactives show at the top dose activity change, negative = inhibition, hits mostly inhibitors; AlphaScreen JMJD2A-Tudor / H3K4me3 peptide binding; AID 504339, 2011; Lysine-specific demethylase 4A (Homo sapiens), O75164; 4.4% of 390,000 active; further: potency means the concentration at half of the fitted maximal effect; on the % scale 0 is the no-effect control and ±100 the full control effect; nearly all actives have a fitted effect of over 50% in size
Target sequence (O75164 whole entry, looked up, the tested form may be a part): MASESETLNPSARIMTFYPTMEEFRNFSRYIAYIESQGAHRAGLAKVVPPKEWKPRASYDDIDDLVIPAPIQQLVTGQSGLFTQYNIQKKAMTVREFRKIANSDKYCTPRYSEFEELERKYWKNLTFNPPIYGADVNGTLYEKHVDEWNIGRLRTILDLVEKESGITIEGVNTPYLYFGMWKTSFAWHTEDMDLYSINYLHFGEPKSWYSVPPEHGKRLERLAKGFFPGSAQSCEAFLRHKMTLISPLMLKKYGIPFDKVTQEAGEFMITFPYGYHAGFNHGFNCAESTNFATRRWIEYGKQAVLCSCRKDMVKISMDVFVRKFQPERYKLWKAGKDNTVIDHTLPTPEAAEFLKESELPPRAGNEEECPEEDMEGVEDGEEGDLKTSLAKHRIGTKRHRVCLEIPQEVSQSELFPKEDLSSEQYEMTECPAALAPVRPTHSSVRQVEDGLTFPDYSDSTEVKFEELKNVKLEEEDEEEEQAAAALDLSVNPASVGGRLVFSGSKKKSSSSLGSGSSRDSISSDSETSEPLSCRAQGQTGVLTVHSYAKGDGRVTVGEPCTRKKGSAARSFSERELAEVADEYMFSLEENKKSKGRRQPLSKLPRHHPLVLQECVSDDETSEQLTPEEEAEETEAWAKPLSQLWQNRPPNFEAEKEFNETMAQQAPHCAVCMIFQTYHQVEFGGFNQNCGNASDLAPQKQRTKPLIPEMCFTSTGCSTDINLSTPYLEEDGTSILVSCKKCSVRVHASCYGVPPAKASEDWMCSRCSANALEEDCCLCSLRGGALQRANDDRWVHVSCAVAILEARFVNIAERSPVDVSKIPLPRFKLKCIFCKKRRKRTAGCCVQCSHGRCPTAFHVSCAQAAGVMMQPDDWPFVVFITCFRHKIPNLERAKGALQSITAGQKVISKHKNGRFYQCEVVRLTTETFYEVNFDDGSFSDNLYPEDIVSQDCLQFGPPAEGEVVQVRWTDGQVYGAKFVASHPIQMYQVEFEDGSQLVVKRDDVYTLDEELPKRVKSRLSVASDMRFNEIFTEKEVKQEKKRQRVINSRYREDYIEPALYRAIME
Six1-Eya2 inh – qHTS Assay for Inhibitors of the Six1/Eya2 Interaction. Homeobox protein SIX1 (Homo sapiens) + Protein phosphatase EYA2 (Homo sapiens), …. activity change, % (concentration not given with the values). 0.56% of 360,000 active. AlphaScreen GST-Six1/His-Eya2 binding, biochemical; stronger effect = lower value; in the data active means activity change below about -65%; inconclusive means mostly about -30% to -63%; further: on the % scale 0 is the no-effect control and ±100 the full control effect
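Compounds are tested against tagged Six1 and Eya2 proteins bridged by glutathione donor and nickel acceptor beads; after a one-hour incubation at 37 °C without light, AlphaScreen emission is recorded.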
G9a inh – qHTS Assay for Inhibitors of Histone Lysine Methyltransferase G9a; Histone-lysine N-methyltransferase EHMT2 (Homo sapiens), Q96KQ7; G9a H3K9 monomethylation, AlphaScreen, 2 h; Potency, µM (highest dose often 102 µM), without a hit: top-dose activity, negative = inhibition, actives largely listed as inhibitors; 8.8% of 350,000 active; AID 504332, 2011; further: potency means the concentration at half of the fitted maximal effect; on the % scale 0 is the no-effect control and ±100 the full control effect; nearly all actives have a fitted effect of over 75% in size
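AlphaScreen detection with an anti-monomethyl H3K9 antibody quantified product after a 2 h room-temperature reaction containing 500 nM biotinylated H3K9 peptide, 20 µM SAM and 20 nM enzyme, which had been preincubated 15 min with compound.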
HP1b binding inh – HTS for Inhibitors of HP1-beta Chromodomain Interactions with Methylated Histone Tails. Chromobox protein homolog 1 (Homo sapiens), P83916. 0.56% of 390,000 active. AID 540317, 2011. AlphaScreen HP1-beta / biotin-H3K9me3 peptide binding. Potency, µM (series often up to 114 µM), for the others: top-dose activity change, negative = inhibition, most hits filed as inhibitors; further: potency means the concentration at half of the fitted maximal effect; nearly all actives have a fitted effect of over 70% in size
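Compound inhibition of the preformed complex between 50 nM HP1-beta and 50 nM biotinylated H3K9me3 peptide was read by AlphaScreen. Buffer was PBS pH 7.4 with 0.01% Tween-20. Incubations ran 30 min at room temperature, with 10 ug/mL donor/acceptor beads.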
BAZ2B block – qHTS Assay for Inhibitors of BAZ2B. Bromodomain adjacent to zinc finger domain protein 2B (Homo sapiens), Q9UIF8. AlphaScreen BAZ2B-H3K14Ac peptide displacement. Potency, µM (titrated, usually from 114 µM), without a hit: top-dose activity change, negative = inhibition, hits mostly inhibitors. 4.4% of 360,000 active; further: potency means the concentration at half of the fitted maximal effect; on the % scale 0 is the no-effect control and ±100 the full control effect; nearly all actives have a fitted effect of over 60% in size
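Inhibition is scored as reduced AlphaScreen emission. The BAZ2B/b-H3(5-23)K14Ac complex (50 nM each) in PBS pH 7.4, 0.01% Tween-20 meets compound (up to 110 uM) for 30 min at RT before bead addition.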
CtBP-E1A inh – qHTS Assay for Inhibitors of the CtBP/E1A Interaction | AlphaScreen GST-E1A/His-CtBP binding, 1536-well; stronger effect = lower value | activity change, % (no concentration beside the values) | 0.49% of 340,000 active; in the data active means activity change below about -65%; inconclusive means mostly about -30% to -63%; further: on the % scale 0 is the no-effect control and ±100 the full control effect
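Homogeneous bead-based format: GST-tagged E1A captured on glutathione donor beads, His-tagged CtBP on nickel acceptor beads; compounds precede bead addition by 2 h at 37 °C.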
Active calls of the source: *; ? = inconclusive; . = no result shown; [ ] = dose if it differs, or a comment. Unless noted, the call rests on the fitted dose curve; in most records, active means well fitted inhibition curve with a large enough effect; inconclusive means small, poorly fitted or top-dose-only effect; inactive means no such curve, though single readings can be large or run the other way.

SMILES	JMJD2A Tudor	Six1-Eya2 inh	G9a inh	HP1b binding inh	BAZ2B block	CtBP-E1A inh
Cc1cc(O)c(C=O)c2c1C(=O)Oc1c(CO)c(O)c3c(c1O2)C(O)OC3=O (stereo not drawn)	3.16µM*	-80.1*	?	?	20µM*	-4.4
Cc1csc2nc(COC(=O)CNC(=O)c3ccc(F)cc3)cc(=O)n12	-14.7%	.	18.2%[59 µM]	-7.5%	-0.4%	.
COc1ccccc1NS(=O)(=O)c1cc(NC(=O)Nc2ccc(Cl)cc2Cl)ccc1N1CCCCC1	-32.5%	-0.6	3.55µM*	?	-6.4%	7.9
O=C(Oc1ccc(F)cc1)c1nc(SCc2ccccc2F)ncc1Cl	16.4%	.	56.7%[59 µM]	73.2%	43.2%	.
COc1ccc(CCNc2nc(-c3ccc(O)cc3)cs2)cc1OC	?	-18.5	22.4µM*	-7.5%	?	-2.3
Cc1ccc(CNc2nc(C)c(C(=O)N(C)C)s2)cc1	-14.5%	8.2	-29.7%	0.7%	-32.2%	3.6
CCC1(c2ccccc2)NC(=O)N(CC(=O)Nc2cccc(S(=O)(=O)N3CCCCC3)c2)C1=O (stereo not drawn)	-31.7%	-12.4	44.7µM*	4.4%	-26.2%	5.2
O=C(c1ccc(Cl)c(S(=O)(=O)NCc2ccco2)c1)N1CCN(c2ccccc2F)CC1	56.2µM*	-2.5	-12.0%	-32.4%	-10.2%	-4.0
Cc1cc(C)c(NC(=O)CSc2nncn3c2cc2oc(C)cc23)c(C)c1	-20.1%	.	?	-7.8%	?	.
COc1ccc(N2CCN(C(=O)COC(=O)CCS(=O)(=O)c3ccc(C)cc3)CC2)cc1	-10.3%	0.7	39.8µM*	-10.3%	-17.4%	-6.4
O=C(c1ccc(-c2cccc(C(F)(F)F)c2)o1)N1CCN(c2ccccc2)CC1	-27.6%	6.3	3.55µM*	12.1%	0.8%	1.4
O=C(COC(=O)C12CC3CC(CC(C3)C1)C2)Nc1ccc2[nH]c(=O)[nH]c2c1	-10.3%	11.3	7.9%	31.6%	-27.2%	3.3
Cc1cc(C)c2nc(N(CCN(C)C)C(=O)c3ccc4ccccc4c3)sc2c1	39.8µM*	-27.0	39.8µM*	-12.0%	?	-28.2
CN1CCC(N(C)S(=O)(=O)c2ccc(NC(=O)COc3ccc(Br)cc3Cl)cc2)CC1	-26.9%	-17.7	7.1%[0.501 µM]	-6.2%	?	-5.8
CCOc1ccc(-c2cccc(NC(=O)c3cccs3)c2)nn1	-15.4%	-14.1	-36.3%	7.0%	8.5%	-12.8
COc1ccc(CNCC(=O)Nc2cccc(S(N)(=O)=O)c2)cc1	0.708µM*	5.3	-142.4%[59 µM]	6.8%	56.2µM*	4.9
CC(C)(C)C(=O)NC(=S)Nc1ccc(S(=O)(=O)Nc2nccs2)cc1	-26.6%	4.2	50.1µM*	17.8%	-31.4%	-22.4
Cc1c(Cl)cccc1NC(=O)CC1Sc2ccccc2NC1=O (stereo not drawn)	-6.5%	3.2	1.3%[2.33 µM]	36.6%	11.8%	.
N#Cc1c(NC(=O)c2cccc(S(=O)(=O)Nc3ccc(C(=O)O)cc3)c2)sc2c1CCCC2	-35.9%	?	50.1µM*	-6.4%	56.2µM*	-23.5
CC(CCc1ccccc1)N1CCN(Cc2ccccc2)CC1 (stereo not drawn)	2.24µM*	-8.7	11.2µM*	44.7µM*	50.1µM*	-23.4
O=C(Cn1ccc2cc(S(=O)(=O)N3CCCC3)ccc21)NCc1ccc(Cl)cc1	-2.4%	.	-3.7%[59 µM]	10.4%	-11.2%	.
Cc1oc2ncn(CC(C)C)c(=O)c2c1C(=O)NC(C)c1ccccc1 (stereo not drawn)	-18.1%	.	-1.1%[59 µM]	3.4%	8.9%[57.1 µM]	.
O=C(CSCC(=O)N1CCOCC1)Nc1nc(-c2ccccc2)cs1	-9.1%	2.9	-1.7%	25.2%	0.8%	-7.4
Brc1ccccc1OCCCN1CCCCCC1	1µM*	-6.1	56.2µM*	?	?	7.2
COc1ccccc1NC(=O)c1sc2nc3c(cc2c1N)CCCCCC3	2.8%	.	-5.0%[59 µM]	33.0%	1.2%	.
SMILES	JMJD2A Tudor	Six1-Eya2 inh	G9a inh	HP1b binding inh	BAZ2B block	CtBP-E1A inh
Cc1[nH]c2ccccc2c1C(c1ccccn1)c1c(C)[nH]c2ccccc12	-24.8%	-19.6	28.2µM*	-3.6%	35.5µM*	-6.9
CCOC(=O)N(C)C[C@@H]1OCc2cnnn2CCCC(=O)N([C@@H](C)CO)C[C@@H]1C	.	8.0	.	.	.	4.2
Clc1cccc(Cc2c(-c3ccco3)nc3ccc(Cl)cn23)c1	.	?	.	.	.	3.4
CC(C)(C)c1ccc(-c2nc(S(=O)(=O)c3ccccc3)c(N3CCOCC3)o2)cc1	?	.	?	-12.1%	?	.
CNc1nc(NCc2ccc(N(C)C)cc2)c2sccc2n1	.	-66.9*	.	.	.	?
O=C(c1ccccc1)N1CCc2[nH]nc(-c3ccccc3)c2C1	-13.2%	3.3	70.7%	13.9%[57 µM]	-3.1%	.
O=C(CSc1n[nH]c(-c2ccccn2)n1)Nc1ccc(Cl)cc1	10µM*	-90.8*	35.3%	55.6%	5.01µM*	-92.4*
COc1ncc2nc(-c3cc(F)cc(F)c3)c(=O)n(Cc3cccs3)c2n1	.	.	-9.7%[12.7 µM]	.	.	.
COC(=O)c1ccc2c(=O)n(CCCCCC(=O)NCc3ccc(Cl)cc3)c(=O)[nH]c2c1	-17.0%	.	9.3%[59 µM]	27.0%	-2.5%	.
COc1ccc(-c2nc(-c3cccc(C)c3)nc(Cl)c2C#N)cc1	.	.	50.1µM*	.	-35.4%	.
COc1ccc(NC(=S)NCCCCCC(=O)C[N+](=O)[O-])cc1	-30.6%	?	22.4µM*	?	?	-6.3
CN=c1scc(-c2cccs2)n1/N=C/c1ccccc1O	-35.5%[57.1 µM]	-19.2	7.2%[59 µM]	?	?	-17.8
O=C(Nc1ccc(S(=O)(=O)Nc2nccs2)cc1)C1=NN(c2ccccc2)C(=O)CC1	-18.4%	-0.5	44.7µM*	19.1%	-7.6%	-15.1
COC(=O)C1=C(C)N(Cc2ccccc2)C(=NCCc2c[nH]c3ccccc23)N[C@H]1c1ccccc1	?	-21.7	-27.6%[12.7 µM]	-13.4%	56.2µM*	-22.2
COCCn1c(=O)[nH]c(=O)c2c1nc(-c1ccc(-c3ccc(Cl)cc3[N+](=O)[O-])o1)n2Cc1ccccc1	?	-18.2	8.91µM*	?	?	-5.7
Cn1c(=O)c2c(nc(CN3CCOCC3)n2CCCO)n(C)c1=O	-8.6%	6.1	?	27.9%	9.9%	1.2
CCCCC(=O)Nc1nnc(-c2ccco2)o1	10µM*	-11.0	-15.0%	4.1%	79.4µM*	-18.5
O=c1c2ccccc2nnn1Cc1ccc(F)cc1	-6.3%	-5.4	0.4%	-7.6%	2.8%	10.1
Cn1c(SCc2cc(=O)n3cc(Br)ccc3n2)nnc1C1COc2ccccc2O1 (stereo not drawn)	50.1µM*	-5.2	-17.8%[59 µM]	29.5%	?	1.1
Cc1ccc(-c2cc(C(=O)N3CC(C)OC(C)C3)c3ccccc3n2)o1 (stereo not drawn)	-9.0%	-4.6	10µM*	37.7%	7.1%	2.7
